# Experimental data from PubChem BioAssay AID686940 (The Scripps Research Institute Molecular Screening Center, 2013).
# Among all 370,000 compounds or so, about 2,600 (0.7%) were called active. This is one part of a sample in which actives are shown more often than they occur. Values without a mark were called inactive.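 The calls were made as follows: active = inhibition above a per-plate cutoff, mean inhibition of test wells between control levels plus 3 SD (cut at about 38% in these data); inactive = the rest.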
# Target: COUP transcription factor 2 (Homo sapiens) (UniProt P24468)
# Sequence (P24468 whole entry, looked up): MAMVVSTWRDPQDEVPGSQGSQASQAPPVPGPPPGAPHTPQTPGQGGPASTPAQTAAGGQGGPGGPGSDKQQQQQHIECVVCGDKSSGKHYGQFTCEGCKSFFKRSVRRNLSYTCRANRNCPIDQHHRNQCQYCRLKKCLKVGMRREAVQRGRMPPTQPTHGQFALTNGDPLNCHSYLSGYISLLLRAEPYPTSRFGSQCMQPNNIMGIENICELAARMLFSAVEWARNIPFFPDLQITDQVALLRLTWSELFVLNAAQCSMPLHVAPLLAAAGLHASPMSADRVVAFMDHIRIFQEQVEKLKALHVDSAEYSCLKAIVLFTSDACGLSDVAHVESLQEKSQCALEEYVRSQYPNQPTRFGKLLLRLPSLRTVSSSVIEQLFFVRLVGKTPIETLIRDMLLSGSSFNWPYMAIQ
# Assay: NR2F2 transcriptional activity inhibitors, primary screen, cell-based, luciferase reporter, HEK293T, luminescence (AID 686940);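 also: cells cotransfected with COUP-TFII expression vector driving the NGFI-A reporter; 0% = median of COUP-TF2 test wells and 100% = reporter-only cells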
# Conditions: HEK293T NGFI-A luciferase reporter, at 8.6 µM, stronger effect = higher value
row,Structure (SMILES),inhibition
1,Cc1ccc(NC(=O)Cc2cccc(F)c2)c(S(=O)(=O)N2CCOCC2)c1,-8.19%
2,CCOC(=O)CNc1nc(Cl)nc(Nc2ccc(OC)cc2OC)n1,9.09%
3,CCC(=O)OCCCN1C(=O)CCC12CCC(c1ccccc1)CC2 (stereo not given),-6.04%
4,COc1ccc(C(=O)Nc2cc(S(=O)(=O)N3CCCC3)ccc2Cl)cc1,1.63%
5,COC(=O)[C@]12C[C@H](CC(=O)NCCc3ccccc3OC)C(=O)N(Cc3ccco3)C1=C[C@H](C(C)C)O[C@@H]2C1CC1,3.03%
6,CC(Nc1nc(C(F)(F)F)nc2ccccc12)c1cccs1 (stereo not given),-15.1%
7,COc1cccc(CNc2nc3cc(-c4csc5ccccc45)sc3c(=O)n2C)c1,5.09%
8,Cn1c(CN2CCOCC2)nc2cc(NC(=O)c3ccc(Cl)cc3)ccc21,49.9% (active)
9,NC(=O)c1sc2nc3c(c(-c4ccccc4)c2c1N)CCC3,57.2% (active)
10,CCc1cc2c(SCC(=O)Nc3ncc(Cl)c(C)c3Cl)ncnc2s1,12.8%
11,C=CCC1(CC=C)CCCN1C(=O)c1cc(COc2ccc(-n3cncn3)cc2)on1,53% (active)
12,CC(=O)N1CCCc2cc(S(=O)(=O)N3CCCC(C(=O)N4CCN(c5cccc(Cl)c5)CC4)C3)ccc21 (stereo not given),76.9% (active)
13,C[C@H]1[C@H](NC(=O)c2cccc(N(C)C)c2)CC[C@@]23CCCN2C(=O)CCC[C@@H]13,4.37%
14,Cc1ccc(NC(=O)c2cc(C)nn2-c2ccccc2)c(C)c1,-0.68%
15,O=C(CCNC(=O)c1ccc(Cl)cc1)NC1CCCc2ccccc21 (stereo not given),-32.6%
16,CC(C)(C)OC(=O)NCCc1ccccc1/C=C/S(=O)(=O)NCc1ccc(F)cc1,13.2%
17,CCCOc1ccc(Cc2c(O)nc(SC)[nH]c2=O)cc1C,17.2%
18,O=C1CC(c2ccc3c(c2)OCO3)N=C2N(CC3CC3)C/C(=C/c3ccccc3)N12 (stereo not given),20.7%
19,FC(F)(F)c1cccc(NC(=S)OC2CCC23CCC(c2ccccc2)CC3)c1 (stereo not given),-0.26%
20,N=C(N)SCc1cccc2ccccc12,38.5% (active)
21,N#Cc1ccccc1OC[C@@H](O)CN1CCC(C(O)(c2ccccc2)c2ccccc2)CC1,-5.47%
22,Cc1ccc(C2=CCN(C)C(=O)N2c2ccc(Cl)cc2)cc1,-1.56%
23,O=C(Nc1cccc(Cl)c1)OC1CC2CC1[C@H]1CCCCN1[C@H]2Cc1ccccc1 (stereo not given in full),14.6%
24,Cc1cc(OCc2ccc(C(=O)Nc3ccc(C(=O)O)cc3)o2)ccc1Cl,10.7%
25,CCSc1nsc(NC(=O)Nc2cccc(C(C)=O)c2)n1,17.5%

row,Structure (SMILES),inhibition
1,OCCCNc1nccc(-c2cc(Nc3cccc(Cl)c3)ncn2)n1,44.6% (active)
2,CCN(C(=O)[C@@H](C1CC1)[C@@H](O)c1ccc2ccccc2c1)c1ccccc1,8.36%
3,CN(CCc1ccccc1)C(=O)c1cccc(NC(=O)Cc2cccc(NC(=O)C3CCCN(C(=O)CCc4ccccc4)C3)c2)c1 (stereo not given),44.5% (active)
4,COc1ccc(C#CCNCc2ccc(OC)cc2OC)cc1,-3.51%
5,CCOC(=O)c1cccc(NC(=O)CN(C)S(=O)(=O)c2ccc(-c3cocn3)s2)c1,-17.4%
6,COC(=O)C[C@@H]1CC[C@@H]2[C@@H](COc3ccc(NC(=O)Nc4ccc(F)c(F)c4)cc3C(=O)N2C)O1,4.71%
7,Cc1ccc(S(=O)(=O)N2CCCC(C(=O)N3CCN(C)CC3)C2)cc1 (stereo not given),8.22%
8,COC(=O)C1CN(CC(C)C)CCS(=O)(=O)N1Cc1ccc(C)cc1 (stereo not given),0.94%
9,CCOc1ccc(Br)cc1CSC(=N)N,22.1%
10,CC(=O)c1ccccc1OCc1ccc(C(=O)c2ccccc2)cc1,23.1%
11,CN(C)S(=O)(=O)c1ccc(C(=O)NCC(C)(C)N2CCOCC2)cc1,15.8%
12,COC1=C[C@H](C(=O)NCCNC(C)=O)[C@H](C)[C@@H](c2ccccc2)CC1=O,12%
13,CC(NC(=O)CCC(=O)N1CCN(S(=O)(=O)c2ccc(Cl)cc2)CC1)c1ccccc1 (stereo not given),-14.9%
14,COc1ccc(-n2c(C)cc(C(=O)CSc3nnc(-c4cccs4)o3)c2C)cc1,54.9% (active)
15,COc1ccc(-c2nnc(SCC(=O)c3ccc4c(c3)OCCO4)o2)cc1,17.8%
16,CCCCN1C(=O)C(=O)N(CC(=O)Nc2cccc(C(C)=O)c2)C1=O,0.73%
17,COc1cc(C(=O)OCCCN2CCOCC2)cc(OC)c1OC,-1.26%
18,C=CCN1C(=O)[C@H](CC(=O)NCCCN2CCCC2=O)[C@@]2(C(=O)OCC)CCCC=C12,-4.55%
19,CC1(C)CC2CC(C)(CN2c2ncnc3ccc(Br)cc23)C1 (stereo not given),16.5%
20,NS(=O)(=O)c1ccc(CCNc2nc(C(F)(F)F)nc3ccccc23)cc1,46.6% (active)
21,Cc1ccc(-n2c(SCC(=O)Nc3cccc4ccccc34)nnc2-c2ccco2)cc1,6.67%
22,O=C1CC[C@@H](COc2ccc3[nH]cc(-c4ccccc4)c3c2-c2ccccc2)N1,-9.36%
23,COc1cc(C(=O)NCc2nnc(SCC(=O)Nc3nc4ccc(C)cc4s3)o2)cc(OC)c1OC,-8.42%
24,COC(=O)[C@H](C(C)C)N(CCCc1cn(Cc2ccccc2)nn1)S(=O)(=O)c1ccc(F)cc1Br,9.49%
25,O=C1Nc2ccccc2OC1CC(=O)N1CCCCCCC1 (stereo not given),18.8%
